Results filed as inconclusive are left out. The source made the active and inactive calls. How the source made its calls: active means hit-call score of the fitted dose curve at least 0.9, where 1 is the maximum; inconclusive means response in the unintended direction; inactive means score below 0.9.
Legend:
[1] = biological target: Cellular tumor antigen p53 (Homo sapiens) (UniProt P04637); assay: TOX21_p53_BLA_p3_ratio: Tox21 HCT-116 p53 Agonism Beta-lactamase Assay, Ratio, Phase 3 (AID 2283596)
In short: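 HCT116 p53-bla cells (4000/well) given compound in DMSO (217-fold dilution) after 5 h, incubated 16 h at 37C. CCF4-AM substrate 2 h at room temperature; 460/530 nm emission ratio, gain fitted against DMSO.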

[2] = TOX21_p53_BLA_p4_viability: Viability Assessment in the Tox21 HCT-116 p53 Agonism Beta-lactamase Assay, Phase 4 (AID 2283597);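 further: hits lower the luminescence signal meaning cytotoxicity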
In short: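 We seeded HCT116 p53 reporter cells at 4000/well and waited 5 h. We then added compounds in DMSO at a 217-fold dilution and incubated for 16 h. Viability was read as CellTiter-Glo luminescence after 30 min at RT.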

PGR (gene 5241) = PGR (gene 5241) (UniProt P06401); assay: TOX21_PR_BLA_Followup_Antagonist_ratio: Tox21 HEK293 Progesterone Receptor (PR) Antagonism Beta-lactamase Follow-Up Assay, Ratio (AID 2283934)
In short: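 PR-UAS-bla HEK293T cells in medium with 2% charcoal-stripped FBS were treated with compounds plus 1 nM (final) promegestone (R5020) for 16 hr at 37C. LiveBLAzer B/G FRET substrate was then added for 2 h at room temperature; signal is cleaved/uncleaved substrate ratio versus DMSO.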

[3] = TOX21_PR_BLA_Followup_Agonist_viability: Viability Assessment in the Tox21 HEK293 Progesterone Receptor (PR) Agonism Beta-lactamase Follow-Up Assay (AID 2283935);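 further: signal loss means lower viability so actives are cytotoxic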
In short: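 PR-UAS-bla HEK293T cells in 2% charcoal-stripped FBS medium, compound added after 6 hr plating, 16 hr at 37C/5% CO2. After bla FRET read, CellTiter-Glo added; luminescence read after 30 min at room temperature; signal loss marks cytotoxicity.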

[4] = TOX21_PR_BLA_Followup_Antagonist_viability: Viability Assessment in the Tox21 HEK293 Progesterone Receptor (PR) Antagonism Beta-lactamase Follow-Up Assay (AID 2283936);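 further: hits lower the luminescence signal meaning cytotoxicity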
In short: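 PR-UAS-bla HEK293T cells (3,000/well, 2% charcoal-stripped FBS) given compound plus R5020 agonist, 16 h at 37C. CellTiter-Glo added after bla read, 30 min at room temperature; luminescence loss indicates cytotoxicity.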

[5] = TOX21_PR_LUC_Followup_Antagonist_viability: Viability Assessment in the Tox21 HEK293 Progesterone Receptor (PR) Antagonism Luciferase Follow-Up Assay (AID 2283940)
In short: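 HEK293-PR-A-luc cells, precultured 5 days in assay medium with 10% charcoal-stripped FBS, were seeded at 3,000 cells/well, treated with compounds in DMSO for 16 h at 37C, and viability was read as cellular ATP by CellTiter-Glo luminescence.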

[6] = TOX21_PR_LUC_Followup_Agonist_viability: Viability Assessment in the Tox21 HEK293 Progesterone Receptor (PR) Agonism Luciferase Follow-Up Assay (AID 2283941);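 further: loss of signal means cytotoxicity so actives lower viability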
In short: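 HEK293-PR-A-luc cells, pre-cultured 5 days in 10% charcoal-stripped FBS, were seeded at 3,000 cells/well, rested 5 h at 37C, then given compound in DMSO for 16 h at 37C. Cellular ATP was read by CellTiter-Glo luminescence; signal loss indicates cytotoxicity.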

[7] = biological target: Cellular tumor antigen p53 (Homo sapiens) (UniProt P04637); assay: TOX21_p53_BLA_p5_ratio: Tox21 HCT-116 p53 Agonism Beta-lactamase Assay, Ratio, Phase 5 (AID 2283599)
In short: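 HCT-116 cells carrying a p53-inducible beta-lactamase reporter were seeded at 4000 cells/well and dosed after 5 h with compound in DMSO (217-fold dilution). After 16 h at 37C, CCF4-AM substrate was added for 2 h, and the 460/530 nm emission ratio was scored as gain-of-signal versus DMSO.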

[8] = TOX21_p53_BLA_p5_viability: Viability Assessment in the Tox21 HCT-116 p53 Agonism Beta-lactamase Assay, Phase 5 (AID 2283600)
In short: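 Compounds, pinned from DMSO at 217-fold dilution, were left on the cells for 16 h. The viability endpoint was ATP content measured by CellTiter-Glo luminescence, where falling signal reflects cytotoxicity.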

[9] = biological target: Cellular tumor antigen p53 (Homo sapiens) (UniProt P04637); assay: TOX21_p53_BLA_p4_ratio: Tox21 HCT-116 p53 Agonism Beta-lactamase Assay, Ratio, Phase 4 (AID 2283601)
In short: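 HCT116 cells carrying an inducible beta-lactamase reporter were plated at 4000 cells/well, rested 5 h, then exposed to compounds in DMSO (217-fold dilution) for 16 h at 37C. CCF4-AM substrate was loaded 2 h at room temperature; 460/530 nm emission ratio scored gain-of-signal versus DMSO.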

Measured: AC50

Sequence of Cellular tumor antigen p53 (Homo sapiens) (P04637 whole entry, looked up): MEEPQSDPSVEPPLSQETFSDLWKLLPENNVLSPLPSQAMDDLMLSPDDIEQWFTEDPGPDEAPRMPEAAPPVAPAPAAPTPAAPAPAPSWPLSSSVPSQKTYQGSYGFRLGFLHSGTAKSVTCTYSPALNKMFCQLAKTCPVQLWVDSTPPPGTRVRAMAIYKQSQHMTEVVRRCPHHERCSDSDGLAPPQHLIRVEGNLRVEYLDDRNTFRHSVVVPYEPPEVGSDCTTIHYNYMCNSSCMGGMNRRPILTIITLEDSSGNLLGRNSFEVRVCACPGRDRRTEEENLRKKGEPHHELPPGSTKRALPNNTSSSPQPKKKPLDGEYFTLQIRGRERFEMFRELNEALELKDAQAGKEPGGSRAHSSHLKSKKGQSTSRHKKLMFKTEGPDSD
Sequence of PGR (gene 5241) (P06401 whole entry, looked up): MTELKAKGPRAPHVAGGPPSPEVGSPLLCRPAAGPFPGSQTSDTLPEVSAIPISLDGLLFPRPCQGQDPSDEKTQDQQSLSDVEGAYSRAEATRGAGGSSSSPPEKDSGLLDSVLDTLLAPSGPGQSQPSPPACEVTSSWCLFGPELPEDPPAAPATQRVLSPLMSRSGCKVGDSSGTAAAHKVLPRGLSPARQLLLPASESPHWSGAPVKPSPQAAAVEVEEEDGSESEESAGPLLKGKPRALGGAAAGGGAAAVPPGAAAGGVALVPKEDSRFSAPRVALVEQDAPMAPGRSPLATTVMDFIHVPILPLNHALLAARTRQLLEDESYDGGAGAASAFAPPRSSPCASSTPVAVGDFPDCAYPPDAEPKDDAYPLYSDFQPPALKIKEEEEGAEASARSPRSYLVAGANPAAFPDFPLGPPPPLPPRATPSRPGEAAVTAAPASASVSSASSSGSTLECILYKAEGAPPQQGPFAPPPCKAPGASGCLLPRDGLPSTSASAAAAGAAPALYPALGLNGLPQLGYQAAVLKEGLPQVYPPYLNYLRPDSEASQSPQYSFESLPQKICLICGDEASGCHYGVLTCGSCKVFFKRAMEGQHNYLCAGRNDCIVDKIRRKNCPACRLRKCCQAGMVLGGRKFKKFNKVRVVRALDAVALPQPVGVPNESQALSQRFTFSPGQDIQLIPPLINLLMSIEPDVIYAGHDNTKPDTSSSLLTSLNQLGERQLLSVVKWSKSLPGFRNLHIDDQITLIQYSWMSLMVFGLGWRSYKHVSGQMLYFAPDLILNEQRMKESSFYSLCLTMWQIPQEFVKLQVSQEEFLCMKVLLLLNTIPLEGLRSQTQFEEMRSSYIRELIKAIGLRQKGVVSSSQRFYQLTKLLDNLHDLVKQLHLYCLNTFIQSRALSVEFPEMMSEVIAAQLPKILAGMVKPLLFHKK

CN1CCN(C2=Nc3cc(F)ccc3Cc3ccccc32)CC1
not listed: [7] | [8] | [9]
inactive: all other assays above

CC1CCCC(C)N1NC(=O)c1ccc(Cl)c(S(N)(=O)=O)c1 (stereo not drawn)
inactive: [1] | [7] | [8]

CC(C)NCC(O)COc1ccccc1-n1cccc1 (stereo not drawn)
inactive: [1] | [7] | [8]

O=C(c1ccc(F)cc1)C1CCN(CCn2c(=S)[nH]c3ccccc3c2=O)CC1
inactive: [1] | [2] | [7] | [9]

CC#CCC(C)[C@H](O)/C=C/[C@@H]1[C@H]2C/C(=C/CCCC(=O)O)C[C@H]2C[C@H]1O (stereo partly drawn)
inactive: [1] | [2] | [9]

CC(C)C[C@@H](N)C(=O)O
inactive: [1] | [7] | [9]

Cc1nc(-c2ccc(Cl)cc2)oc1COC(C)(C)C(=O)O
inactive: [1] | [7] | [8] | [9]

O=[N+]([O-])c1cc(Cl)c(Cl)c(Cl)c1Cl
inactive: [1] | [2] | [9]

CC(Oc1ccccc1)C(=O)N[C@@H]1C(=O)N2[C@@H]1SC(C)(C)[C@@H]2C(=O)O (stereo partly drawn)
inactive: [1] | [7] | [8] | [9]

O=C(O)[C@H]1/C(=C/CO)O[C@@H]2CC(=O)N21
inactive: [1] | [2] | [9]

O=C(COCCOCCOCC(=O)Nc1c(I)cc(I)c(C(=O)O)c1I)Nc1c(I)cc(I)c(C(=O)O)c1I
inactive: [1] | [7] | [8]

OCC1(CO)COC(C(Cl)(Cl)Cl)OC1
inactive: [1] | [7] | [9]

CC(C)(C)c1ccc(C=O)cc1
inactive: [1] | [7] | [8] | [9]

CC(C)(O/N=C(\C(=O)N[C@@H]1C(=O)N2C(C(=O)[O-])=C(C[n+]3ccccc3)CS[C@H]12)c1csc(N)n1)C(=O)O
inactive: [1] | [2] | [7] | [9]

O=C1CCN(c2ccccc2)N1
inactive: [1] | [2] | [8]

COc1ccc(CCC(=O)c2c(O)cc(O[C@@H]3O[C@H](CO)[C@@H](O)[C@H](O)[C@H]3O[C@@H]3O[C@@H](C)[C@H](O)[C@@H](O)[C@H]3O)cc2O)cc1O
inactive: [1] | [7] | [8] | [9]

C[N+](C)(C)CC(O)CCl (stereo not drawn)
inactive: [1] | [2] | [9]

NS(=O)(=O)c1ccccc1Cl
inactive: [1] | [2] | [8] | [9]

Cc1nc2ccccc2s1
inactive: [1] | [2] | [8]

C=CCSSSCC=C
inactive: [7] | [8] | [9]
active: [1] 8.68 µM

COc1ccc(NS(=O)(=O)c2ccc(N)cc2)nn1
inactive: [1] | [7] | [8] | [9]

CCC1NC(=O)c2cc(S(N)(=O)=O)c(Cl)cc2N1 (stereo not drawn)
inactive: [1] | [7] | [8] | [9]

CC(=NCc1ccccc1)c1ccccc1O
inactive: [1] | [7] | [8] | [9]

CC(=O)N[C@@H](CC(=O)N[C@@H](CCC(=O)O)C(=O)O)C(=O)O
inactive: [1] | [7] | [8] | [9]

O=C(O)Cc1csc(-c2ccc(Cl)cc2)n1
inactive: [1] | [7] | [9]

Nc1ccc(C(=O)O)c(O)c1
inactive: [1] | [2] | [8] | [9]

Cc1ccccc1C(=O)O
inactive: [1] | [2] | [9]

CCOC(=O)c1ccc(OC(=O)CCCCCN=C(N)N)cc1
inactive: [1] | [7] | [8]

O=C(CCN1CCN(CCO)CC1)N1c2ccccc2Sc2ccc(C(F)(F)F)cc21
inactive: [1] | [2] | [7] | [9]

CC(C)C[C@H](NC(=O)[C@@H](Cc1c[nH]c2ccccc12)NC(=O)[C@H](Cc1ccc(O)cc1)NC(=O)[C@H](CO)NC(=O)[C@H](Cc1c[nH]c2ccccc12)NC(=O)[C@H](Cc1cnc[nH]1)NC(=O)[C@@H]1CCC(=O)N1)C(=O)N[C@@H](CCCN=C(N)N)C(=O)N1CCC[C@@H]1C(=O)NCC(N)=O
inactive: [1] | [7] | [8] | [9]

CC[C@H]1OC(=O)C[C@@H](O)[C@H](C)[C@@H](O[C@@H]2O[C@H](C)[C@@H](O)[C@H](N(C)C)[C@H]2O)[C@@H](CCN2C[C@H](C)C[C@H](C)C2)C[C@@H](C)C(=O)/C=C/C(C)=C/[C@@H]1CO[C@@H]1O[C@H](C)[C@@H](O)[C@@H](OC)[C@H]1OC
inactive: [1] | [7] | [8]

C=CC(=O)OCCOCCOC(=O)C=C
inactive: [1] | [7] | [9]

C[N+]1(C)CCN(CC(O)(c2ccccc2)C2CCCCC2)CC1 (stereo not drawn)
inactive: [1] | [2] | [8]
